This is part of a sample that, as a whole, favours compounds with a hit. Of some 83,000 tested, about 20% had one in any assay.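 Note: values are percent growth. 100 is the growth of untreated cells, values between 100 and 0 indicate rising inhibition; between -100 and 0 indicates cell death.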 Active and inactive are the calls of the source. The calls were made as follows: active = growth percent below 10; inactive = the rest.
Tests used:
Assay in all cases: NCI-60 one-dose screen, 48 h (100 = growth as untreated, 0 = no growth, -100 = all killed)
Conditions in all cases: 10 µM unless noted
[1] = system: DU-145 prostate
[2] = system: K-562 leukemia
[3] = system: MALME-3M melanoma
[4] = system: MDA-MB-231 breast
[5] = system: RXF 393 renal
[6] = system: SF-268 CNS
[7] = system: SF-295 CNS
[8] = system: SF-539 CNS
[9] = system: UACC-257 melanoma
[10] = system: M14 melanoma
[11] = system: HCT-15 colon
[12] = system: HT29 colon
[13] = system: SNB-75 CNS
[14] = system: U251 CNS
[15] = system: PC-3 prostate
[16] = system: SK-MEL-5 melanoma
[17] = system: UACC-62 melanoma
[18] = system: LOX IMVI melanoma
[19] = system: SK-MEL-28 melanoma
[20] = system: SNB-19 CNS

Measured: growth

CCCCCCCCCc1cc(CN2CCCCC2)c(O)c(CN2CCCCC2)c1
inactive: [1] 66.4% | [2] 31.8% | [3] 75.1% | [4] 30.9% | [5] 78.3% | [6] 71.7% | [7] 64.6% | [8] 60.9% | [9] 58.8% | [10] 68.3% | [11] 52.3% | [12] 40.5% | [13] 60.6% | [14] 45.1% | [15] 53.7% | [16] 40% | [17] 72.9% | [18] 48.6% | [19] 74%

Cn1c2ccccc2c2c3c(c4c5ccccc5n(CCCCCC#N)c4c21)C(=O)N(O)C3=O
active: [5] -21.8% | [7] 9.59% | [8] -33% | [10] 1.43% | [12] 4.37% | [16] -80.3% | [17] -18.5% | [18] -66.7% | [19] 6.74%
inactive: [1] 16.3% | [2] 16.2% | [3] 28.6% | [4] 27.9% | [6] 12.2% | [9] 15.6% | [11] 13.9% | [13] 17.2% | [14] 12.8% | [15] 24.3%

Cc1ccc2c(c1)O/C(=C\c1cccc(OCC(=O)c3ccccc3)c1)C2=O
inactive: [1] 103% | [2] 93.4% | [3] 94.7% | [4] 79% | [5] 80% | [6] 103% | [7] 89.4% | [8] 105% | [9] 93.6% | [10] 98.9% | [11] 69.8% | [12] 118% | [13] 93.4% | [14] 96.5% | [15] 358% | [16] 87.3% | [17] 66.1% | [18] 101% | [19] 110%

CS(=O)(=O)c1ccc(-c2cnc3ccc(-c4cccc(S(C)(=O)=O)c4)nn23)cc1
active: [5] 9.52%
inactive: [1] 27.9% | [2] 46.9% | [3] 35.3% | [4] 49.4% | [6] 36.3% | [7] 53.7% | [8] 24% | [9] 58.1% | [10] 42.8% | [11] 28.2% | [12] 33.7% | [13] 12.4% | [14] 46.3% | [15] 37.6% | [16] 38.3% | [17] 28.8% | [18] 12.3% | [19] 52.5%

O=C(COc1cccc(/C=C2/Oc3ccccc3C2=O)c1)Nc1nccs1
active: [3] -71% | [5] 2.9%
inactive: [1] 104% | [2] 43.3% | [4] 66.1% | [6] 30.3% | [7] 203% | [8] 64.7% | [9] 89.4% | [10] 99.7% | [11] 81.7% | [12] 84.2% | [13] 84.8% | [14] 89.4% | [15] 14.6% | [16] 78.8% | [17] 82.9% | [18] 65.4% | [19] 124%

CC#CC#Cc1cccc(=O)o1
inactive: [1] 100% | [2] 73.8% | [3] 78.9% | [4] 45% | [5] 47.3% | [6] 50.4% | [7] 96.1% | [8] 76.4% | [9] 72.6% | [10] 74.9% | [11] 36.1% | [12] 45.3% | [13] 82.4% | [14] 75.1% | [15] 78.6% | [16] 70.3% | [17] 40.8% | [18] 61.5% | [19] 23.9%

C/C=C/C(N)=O
inactive: [1] 106% | [2] 109% | [3] 99.7% | [4] 108% | [5] 108% | [6] 104% | [7] 106% | [8] 101% | [9] 108% | [10] 95.5% | [11] 96.9% | [12] 102% | [13] 90.6% | [14] 104% | [15] 93.9% | [16] 96.7% | [17] 105% | [18] 99.3% | [19] 93%

OCC1C2C=CC(C2)C1CO (configuration not stated)
inactive: [1] 106% | [2] 112% | [3] 105% | [4] 103% | [5] 113% | [6] 106% | [7] 104% | [8] 126% | [9] 101% | [10] 99.9% | [11] 110% | [12] 97.6% | [13] 75.8% | [14] 100% | [15] 79.5% | [16] 130% | [17] 107% | [18] 101% | [19] 107%

NS(=O)(=O)N(c1cc(C(F)(F)F)cc(C(F)(F)F)c1)C1CCN(Cc2ccc(F)cc2)CC1
active: [12] 8.44%
inactive: [1] 99% | [2] 26.1% | [3] 29% | [4] 67.7% | [5] 41.7% | [6] 79.9% | [7] 81.6% | [8] 83.1% | [9] 62.1% | [10] 46.6% | [11] 24.4% | [13] 55.3% | [14] 59.8% | [15] 34.2% | [16] 32.2% | [17] 57.1% | [18] 68.9% | [19] 82.1%

O=C(Nc1ccc(CN2CCOCC2)cc1)c1[nH]ncc1Nc1ncnc2sccc12
inactive: [4] 15.8% | [7] 17.8% | [9] 19.9% | [10] 14.4% | [14] 13.8% | [15] 11% | [17] 10.1%
active: [1] 5.47% | [2] 4.04% | [3] 8.16% | [5] -43% | [6] 1.23% | [8] -34.1% | [11] 5.47% | [12] 9.37% | [13] -24.7% | [16] -16.5% | [18] -14.4% | [19] 7.07%

CNC(=O)c1cc(Oc2ccc3nc(NC(=O)Nc4ccc(N5CCC(N(C)C)CC5)cc4)sc3c2)ccn1
inactive: [1] 74.1% | [3] 56.1% | [4] 85.6% | [5] 61.5% | [6] 84.7% | [7] 98.9% | [8] 73.4% | [9] 105% | [10] 94% | [11] 74.8% | [12] 20.1% | [13] 86.4% | [14] 57.6% | [15] 95.1% | [16] 86.1% | [17] 99.2% | [18] 69.9% | [19] 87.7%
active: [2] 2.09%

Nc1cccc(-c2nc3sccn3c2-c2ccnc(NCCCNS(=O)(=O)c3ccc(C(F)(F)F)cc3)n2)c1
inactive: [1] 13.5% | [4] 21% | [5] 19.7% | [6] 14.6% | [8] 16.5% | [9] 18.8% | [12] 14% | [20] 29.1% | [14] 19.8%
active: [2] 8.49% | [3] -2.19% | [7] -11.3% | [10] 9.8% | [11] 1.79% | [15] 1.93% | [16] -90.5% | [17] -33.3% | [18] -30.2%

CC[C@@H](C)OC(=O)c1nn(C(C)=O)c2ccccc12
inactive: [1] 107% | [2] 112% | [3] 109% | [4] 98.8% | [5] 99.4% | [6] 104% | [7] 93.1% | [8] 105% | [9] 101% | [10] 102% | [11] 89.9% | [12] 107% | [20] 100% | [14] 99.4% | [15] 103% | [16] 94.1% | [17] 99.2% | [18] 95.6% | [19] 114%

CC1=CC(=O)CC(C)(C)[C@@]1(O)/C=C/[C@@H](C)O
inactive: [1] 108% | [2] 115% | [3] 102% | [4] 93.3% | [5] 93.3% | [6] 98.1% | [7] 91.5% | [8] 102% | [9] 89.1% | [10] 102% | [11] 89.4% | [12] 112% | [20] 97.7% | [14] 90.8% | [15] 101% | [16] 97.4% | [17] 99.7% | [18] 93.7% | [19] 108%

c1ccc(Sc2ncnc3ccccc23)cc1
inactive: [1] 89.3% | [2] 71.4% | [3] 64.1% | [4] 93% | [5] 83.1% | [6] 70% | [7] 93.7% | [8] 89% | [9] 70.5% | [10] 71% | [11] 75.2% | [12] 88.2% | [13] 73.2% | [14] 87.2% | [15] 83.5% | [16] 66.1% | [18] 67.5%

C=C1CC2(OC1=O)C(=O)N(CCCCCCCCCCCCN1C(=O)C3(CC(=C)C(=O)O3)c3ccccc31)c1ccccc12 (configuration not stated)
inactive: [1] 98.7% | [3] 75.5% | [4] 55.8% | [5] 52.8% | [6] 93% | [7] 97.6% | [8] 87.3% | [9] 94.9% | [10] 79.4% | [11] 65% | [12] 86.7% | [20] 89.5% | [14] 74.3% | [15] 64.7% | [16] 86.4% | [17] 78.9%
active: [2] 6.7% | [18] 4.86%

Cc1cc(Cl)ccc1Nc1nc(C(F)(F)F)ccc1C(=O)N/N=C/c1ccc(F)cc1
inactive: [1] 35.2% | [5] 17.8% | [6] 19.6% | [7] 17.4% | [8] 24.6% | [13] 42% | [19] 34.1%
active: [2] 5.33% | [3] 6.12% | [4] -9.74% | [9] 8.52% | [10] 2.84% | [11] 6.36% | [12] 4.55% | [14] 3.86% | [16] 5.06% | [18] 0.251%

From PubChem BioAssay (NCI)
